What was measured:
Experiment in all cases: log2 ratio of Biotin-Ahx-Ub-VS probe labelling (fragment/DMSO); higher = less target engagement (more negative = stronger competition), active = hit call of the paper (q ≤ 0.05, log2 ratio ≤ -1)
Details in all cases: compound concentration: 200 uM; treatment time: 3 h
[1] = target: USP9X (UniProt Q93008)
In short: (§1)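 HEK293T lysate (495 µg per sample, in Tris/CHAPS/IGEPAL buffer with protease inhibitors) was treated in triplicate with fragment at 200 µM or with DMSO for 3 h. It was then treated with Biotin-Ahx-Ub-VS (0.5 µM final) for 1 h. Labelled DUBs were NeutrAvidin-enriched, digested with LysC and trypsin, and run by diaPASEF LC-MS/MS. Spectronaut label-free quantities were global-median-normalised. Values are average log2 ratios fragment/DMSO by unpaired t-test, using proteins with ≥2 unique peptides.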

[2] = target: UniProt O00487
UniProt O00487, sequence (O00487 whole entry): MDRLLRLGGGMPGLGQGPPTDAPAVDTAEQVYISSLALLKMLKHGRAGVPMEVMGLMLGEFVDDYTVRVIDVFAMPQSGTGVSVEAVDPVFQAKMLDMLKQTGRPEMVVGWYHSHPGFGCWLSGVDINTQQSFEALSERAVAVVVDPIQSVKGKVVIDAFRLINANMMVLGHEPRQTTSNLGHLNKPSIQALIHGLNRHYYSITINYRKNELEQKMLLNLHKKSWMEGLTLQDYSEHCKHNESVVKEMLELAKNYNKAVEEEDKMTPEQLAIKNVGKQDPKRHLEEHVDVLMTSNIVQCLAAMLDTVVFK
In short: as §1

[3] = target: UniProt O00507
UniProt O00507, sequence (O00507 whole entry): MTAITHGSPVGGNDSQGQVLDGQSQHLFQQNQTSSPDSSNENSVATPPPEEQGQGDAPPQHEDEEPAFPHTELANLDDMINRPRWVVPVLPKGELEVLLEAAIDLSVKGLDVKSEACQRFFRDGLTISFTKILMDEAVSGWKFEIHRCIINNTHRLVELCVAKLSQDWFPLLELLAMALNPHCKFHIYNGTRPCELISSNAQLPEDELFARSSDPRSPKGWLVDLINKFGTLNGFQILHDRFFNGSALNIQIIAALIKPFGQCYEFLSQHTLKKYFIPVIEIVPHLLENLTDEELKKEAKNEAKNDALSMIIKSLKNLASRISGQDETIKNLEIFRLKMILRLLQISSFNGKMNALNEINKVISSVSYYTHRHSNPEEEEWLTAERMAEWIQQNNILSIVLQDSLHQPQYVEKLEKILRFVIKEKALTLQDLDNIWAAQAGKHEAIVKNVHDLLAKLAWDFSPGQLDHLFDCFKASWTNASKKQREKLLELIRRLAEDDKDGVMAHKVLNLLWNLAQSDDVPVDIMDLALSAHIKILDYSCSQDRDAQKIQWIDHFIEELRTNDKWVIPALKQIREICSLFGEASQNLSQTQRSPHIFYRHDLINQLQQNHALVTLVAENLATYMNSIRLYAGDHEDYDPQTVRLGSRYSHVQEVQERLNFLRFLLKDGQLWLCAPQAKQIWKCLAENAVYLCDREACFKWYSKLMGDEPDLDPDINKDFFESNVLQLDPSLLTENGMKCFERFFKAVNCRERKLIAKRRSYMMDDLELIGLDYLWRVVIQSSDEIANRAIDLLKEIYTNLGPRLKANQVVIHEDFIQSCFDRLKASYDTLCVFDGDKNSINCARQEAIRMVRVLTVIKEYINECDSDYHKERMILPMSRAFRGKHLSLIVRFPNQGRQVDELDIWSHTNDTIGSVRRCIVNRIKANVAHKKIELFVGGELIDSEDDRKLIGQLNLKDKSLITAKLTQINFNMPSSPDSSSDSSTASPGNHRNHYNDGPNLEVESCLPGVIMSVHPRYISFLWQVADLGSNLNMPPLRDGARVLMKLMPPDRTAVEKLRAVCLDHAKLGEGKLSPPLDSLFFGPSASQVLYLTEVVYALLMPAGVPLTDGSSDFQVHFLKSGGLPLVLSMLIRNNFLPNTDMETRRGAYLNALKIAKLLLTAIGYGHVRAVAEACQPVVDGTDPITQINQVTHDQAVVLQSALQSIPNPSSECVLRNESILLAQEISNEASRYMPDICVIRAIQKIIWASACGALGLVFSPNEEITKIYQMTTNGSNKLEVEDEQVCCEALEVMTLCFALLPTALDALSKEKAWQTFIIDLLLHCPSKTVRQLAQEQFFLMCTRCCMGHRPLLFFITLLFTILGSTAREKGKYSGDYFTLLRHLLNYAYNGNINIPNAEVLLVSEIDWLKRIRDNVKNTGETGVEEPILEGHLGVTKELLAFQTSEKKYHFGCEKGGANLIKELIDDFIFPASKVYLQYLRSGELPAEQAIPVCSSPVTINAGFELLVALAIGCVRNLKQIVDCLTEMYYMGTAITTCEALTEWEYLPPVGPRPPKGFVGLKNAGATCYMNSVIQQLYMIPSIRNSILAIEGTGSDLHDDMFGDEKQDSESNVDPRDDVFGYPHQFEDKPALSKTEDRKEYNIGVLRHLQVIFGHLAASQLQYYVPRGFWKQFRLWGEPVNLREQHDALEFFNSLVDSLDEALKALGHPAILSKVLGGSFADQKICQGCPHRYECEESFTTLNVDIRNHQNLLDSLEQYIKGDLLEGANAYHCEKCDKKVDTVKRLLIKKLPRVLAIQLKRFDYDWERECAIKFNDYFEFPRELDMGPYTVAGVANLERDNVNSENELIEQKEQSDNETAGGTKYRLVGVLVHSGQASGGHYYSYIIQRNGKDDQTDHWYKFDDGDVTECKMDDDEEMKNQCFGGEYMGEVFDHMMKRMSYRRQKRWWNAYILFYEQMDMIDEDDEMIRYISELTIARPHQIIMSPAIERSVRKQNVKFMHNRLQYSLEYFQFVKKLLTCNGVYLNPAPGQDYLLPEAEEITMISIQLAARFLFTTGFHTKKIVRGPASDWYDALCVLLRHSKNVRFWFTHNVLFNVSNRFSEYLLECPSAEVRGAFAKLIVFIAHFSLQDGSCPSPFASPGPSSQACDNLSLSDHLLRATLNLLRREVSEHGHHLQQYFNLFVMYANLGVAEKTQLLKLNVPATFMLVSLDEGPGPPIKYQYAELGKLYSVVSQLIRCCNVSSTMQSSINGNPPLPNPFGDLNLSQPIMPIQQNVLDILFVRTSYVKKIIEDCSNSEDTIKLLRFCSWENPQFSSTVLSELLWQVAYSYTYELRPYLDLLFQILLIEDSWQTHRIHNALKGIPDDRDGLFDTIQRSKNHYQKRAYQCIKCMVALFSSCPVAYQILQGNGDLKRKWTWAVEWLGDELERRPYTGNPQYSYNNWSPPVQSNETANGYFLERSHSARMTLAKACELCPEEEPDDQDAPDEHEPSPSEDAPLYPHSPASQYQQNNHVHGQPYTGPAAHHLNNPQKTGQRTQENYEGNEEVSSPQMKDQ
In short: as §1

[4] = target: UniProt P51784
UniProt P51784, sequence (P51784 whole entry): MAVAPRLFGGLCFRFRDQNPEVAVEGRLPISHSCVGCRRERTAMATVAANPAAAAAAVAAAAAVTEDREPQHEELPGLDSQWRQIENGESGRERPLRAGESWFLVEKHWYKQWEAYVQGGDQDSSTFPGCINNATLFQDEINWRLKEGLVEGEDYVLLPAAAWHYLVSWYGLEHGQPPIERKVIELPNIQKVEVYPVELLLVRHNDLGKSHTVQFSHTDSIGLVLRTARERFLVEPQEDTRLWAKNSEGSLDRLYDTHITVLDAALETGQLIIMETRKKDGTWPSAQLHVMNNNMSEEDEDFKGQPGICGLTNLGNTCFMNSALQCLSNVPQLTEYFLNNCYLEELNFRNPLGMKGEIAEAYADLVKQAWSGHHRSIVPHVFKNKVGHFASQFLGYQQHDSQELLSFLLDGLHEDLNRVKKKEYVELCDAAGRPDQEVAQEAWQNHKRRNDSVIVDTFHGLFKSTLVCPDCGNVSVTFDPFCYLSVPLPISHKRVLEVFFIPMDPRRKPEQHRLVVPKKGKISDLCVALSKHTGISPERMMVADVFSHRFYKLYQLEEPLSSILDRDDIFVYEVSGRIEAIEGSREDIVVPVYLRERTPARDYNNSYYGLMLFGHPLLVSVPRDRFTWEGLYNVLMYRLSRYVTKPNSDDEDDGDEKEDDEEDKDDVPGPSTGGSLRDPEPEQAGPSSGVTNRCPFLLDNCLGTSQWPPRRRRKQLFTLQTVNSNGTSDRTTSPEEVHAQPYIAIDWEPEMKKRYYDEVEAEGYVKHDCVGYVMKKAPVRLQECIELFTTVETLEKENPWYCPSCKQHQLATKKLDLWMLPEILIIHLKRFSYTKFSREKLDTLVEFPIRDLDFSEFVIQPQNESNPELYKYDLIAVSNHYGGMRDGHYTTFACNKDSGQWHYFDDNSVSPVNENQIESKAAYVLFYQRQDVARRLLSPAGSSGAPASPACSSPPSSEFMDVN
In short: as §1

[5] = target: T1, UniProt Q5T2D3
T1 sequence (whole entry): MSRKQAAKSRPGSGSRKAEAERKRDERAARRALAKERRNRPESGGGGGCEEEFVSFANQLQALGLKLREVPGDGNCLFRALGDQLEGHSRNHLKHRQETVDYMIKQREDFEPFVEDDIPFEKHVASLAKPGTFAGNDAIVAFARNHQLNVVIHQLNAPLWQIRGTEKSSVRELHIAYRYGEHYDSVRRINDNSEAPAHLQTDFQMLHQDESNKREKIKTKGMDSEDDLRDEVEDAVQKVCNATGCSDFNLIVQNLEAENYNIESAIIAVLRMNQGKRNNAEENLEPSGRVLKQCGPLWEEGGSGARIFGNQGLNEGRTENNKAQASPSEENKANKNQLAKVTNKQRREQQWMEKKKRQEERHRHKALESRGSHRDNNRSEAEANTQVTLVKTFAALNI
In short: as §1

[6] = target: T2, UniProt Q8TE49
T2 sequence (whole entry): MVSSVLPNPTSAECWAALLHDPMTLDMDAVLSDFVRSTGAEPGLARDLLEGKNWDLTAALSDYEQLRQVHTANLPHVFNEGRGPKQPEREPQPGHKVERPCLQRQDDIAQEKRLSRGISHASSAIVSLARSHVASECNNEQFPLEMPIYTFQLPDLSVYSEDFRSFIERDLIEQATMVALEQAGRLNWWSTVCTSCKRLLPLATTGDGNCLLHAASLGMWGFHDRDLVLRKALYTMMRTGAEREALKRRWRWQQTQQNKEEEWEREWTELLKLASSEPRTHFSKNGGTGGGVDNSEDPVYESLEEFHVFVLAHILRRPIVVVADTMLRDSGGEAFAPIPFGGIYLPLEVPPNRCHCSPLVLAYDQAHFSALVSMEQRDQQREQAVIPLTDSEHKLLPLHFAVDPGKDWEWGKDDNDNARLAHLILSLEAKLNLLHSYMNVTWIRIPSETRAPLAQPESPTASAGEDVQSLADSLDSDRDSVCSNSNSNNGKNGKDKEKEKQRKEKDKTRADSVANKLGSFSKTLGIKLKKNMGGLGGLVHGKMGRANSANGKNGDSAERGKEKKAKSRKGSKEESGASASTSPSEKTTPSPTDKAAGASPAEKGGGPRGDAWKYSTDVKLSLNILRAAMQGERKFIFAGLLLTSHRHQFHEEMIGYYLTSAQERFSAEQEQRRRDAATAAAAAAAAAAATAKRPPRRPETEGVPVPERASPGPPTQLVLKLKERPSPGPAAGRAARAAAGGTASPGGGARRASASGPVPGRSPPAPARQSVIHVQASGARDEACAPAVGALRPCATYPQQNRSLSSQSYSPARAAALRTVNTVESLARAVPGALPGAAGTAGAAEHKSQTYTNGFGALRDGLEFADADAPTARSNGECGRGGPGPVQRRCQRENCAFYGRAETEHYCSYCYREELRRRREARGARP
In short: as §1

[7] = target: T3, UniProt Q9P2H5
T3 sequence (whole entry): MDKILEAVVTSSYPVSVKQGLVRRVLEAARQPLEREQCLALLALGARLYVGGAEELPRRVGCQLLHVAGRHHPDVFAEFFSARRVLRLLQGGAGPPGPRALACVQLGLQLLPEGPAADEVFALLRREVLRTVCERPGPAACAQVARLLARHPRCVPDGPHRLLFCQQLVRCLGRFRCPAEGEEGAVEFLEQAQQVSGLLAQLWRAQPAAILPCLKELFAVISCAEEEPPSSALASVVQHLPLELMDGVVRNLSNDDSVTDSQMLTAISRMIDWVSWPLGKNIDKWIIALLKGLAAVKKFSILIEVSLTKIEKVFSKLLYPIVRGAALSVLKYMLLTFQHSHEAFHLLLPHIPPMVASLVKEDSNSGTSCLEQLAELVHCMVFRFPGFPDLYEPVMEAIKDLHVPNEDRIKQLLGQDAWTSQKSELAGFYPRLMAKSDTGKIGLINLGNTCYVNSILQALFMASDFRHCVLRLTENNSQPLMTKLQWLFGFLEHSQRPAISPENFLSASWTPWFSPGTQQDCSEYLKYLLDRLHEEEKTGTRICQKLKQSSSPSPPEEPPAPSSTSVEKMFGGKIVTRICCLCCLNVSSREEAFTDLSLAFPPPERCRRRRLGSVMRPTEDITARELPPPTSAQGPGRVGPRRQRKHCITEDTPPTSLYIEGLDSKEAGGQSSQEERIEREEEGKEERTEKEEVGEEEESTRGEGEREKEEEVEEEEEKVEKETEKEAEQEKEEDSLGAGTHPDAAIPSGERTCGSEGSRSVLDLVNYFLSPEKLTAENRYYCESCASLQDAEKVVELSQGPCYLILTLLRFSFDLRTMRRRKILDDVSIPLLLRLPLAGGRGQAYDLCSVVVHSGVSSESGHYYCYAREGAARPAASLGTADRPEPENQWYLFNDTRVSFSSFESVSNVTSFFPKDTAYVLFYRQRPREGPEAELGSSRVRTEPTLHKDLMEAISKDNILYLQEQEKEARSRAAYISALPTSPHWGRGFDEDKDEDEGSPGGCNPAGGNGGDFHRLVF
In short: as §1

[8] = target: T4, UniProt Q9UGI0
T4 sequence (whole entry): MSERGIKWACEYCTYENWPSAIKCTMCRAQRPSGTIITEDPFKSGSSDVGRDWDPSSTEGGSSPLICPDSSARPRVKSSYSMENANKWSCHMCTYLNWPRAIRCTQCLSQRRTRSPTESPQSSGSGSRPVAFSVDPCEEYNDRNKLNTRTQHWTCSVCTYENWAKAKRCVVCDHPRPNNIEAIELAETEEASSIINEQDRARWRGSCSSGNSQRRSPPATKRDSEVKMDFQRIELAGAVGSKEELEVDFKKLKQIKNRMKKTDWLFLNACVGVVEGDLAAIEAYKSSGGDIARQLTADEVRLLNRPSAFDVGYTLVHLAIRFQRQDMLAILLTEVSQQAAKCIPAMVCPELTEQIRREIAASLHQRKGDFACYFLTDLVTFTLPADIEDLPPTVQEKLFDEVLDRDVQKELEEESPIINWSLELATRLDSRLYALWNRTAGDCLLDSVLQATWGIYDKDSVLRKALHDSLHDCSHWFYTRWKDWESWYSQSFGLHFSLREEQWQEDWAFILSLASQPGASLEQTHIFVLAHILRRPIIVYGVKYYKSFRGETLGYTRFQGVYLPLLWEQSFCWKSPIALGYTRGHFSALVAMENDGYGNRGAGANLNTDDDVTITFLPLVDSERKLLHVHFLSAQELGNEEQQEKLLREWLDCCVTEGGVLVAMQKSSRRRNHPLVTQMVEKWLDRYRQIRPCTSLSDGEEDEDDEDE
In short: as §1

[9] = target: T5, YOD1 (UniProt Q5VVQ6)
T5 sequence (whole entry): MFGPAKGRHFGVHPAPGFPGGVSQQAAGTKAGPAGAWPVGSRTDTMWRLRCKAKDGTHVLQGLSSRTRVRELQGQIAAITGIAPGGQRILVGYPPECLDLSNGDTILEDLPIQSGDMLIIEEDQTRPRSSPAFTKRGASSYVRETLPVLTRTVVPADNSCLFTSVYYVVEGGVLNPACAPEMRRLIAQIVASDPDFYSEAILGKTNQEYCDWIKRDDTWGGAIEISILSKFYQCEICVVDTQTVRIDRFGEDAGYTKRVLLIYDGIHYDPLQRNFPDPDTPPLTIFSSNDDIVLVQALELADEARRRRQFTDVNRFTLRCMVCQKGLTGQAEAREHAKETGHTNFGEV
In short: as §1

Measured: log2 ratio of Biotin-Ahx-Ub-VS probe labelling

Cc1cccc(N2CCC(NC(=O)CCl)C2=O)c1 (centres undefined)
inactive: [1] -0.421 | [2] 0.133 | [3] 0.294 | [4] -0.28 | [5] -0.334 | [6] -0.961 | [7] -0.395 | [8] -0.883 | [9] -0.459
